Experimental data from PubChem BioAssay AID2685 (National Center for Advancing Translational Sciences (NCATS), 2010).
The whole screen tested about 320,000 compounds, of which about 2,100 (0.66%) were called active. Another 53% or so got no clear call; they are omitted. The call rests on the fitted dose curve; in most records, active means well fitted inhibition curve with a large enough effect in the signal ratio, with a control signal flat (not every such curve was filed as active); inconclusive means small, poorly fitted or top-dose-only effect, or effect the other way, or a change in a side signal; inactive means flat fitted curve, though single readings scatter; the % refers to the signal ratio. Shown is part of a subset that was picked to be rich in actives.

test: qHTS Assay for Lipid Storage Modulators in Drosophila S3 Cells; settings: BODIPY lipid droplet fluorescence, 18-24 h, cells fed with added oleic acid; cell number change: measured here: cell count max response; series mostly up to 46.1 µM;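 on cell number change: cells counted by Cell Tracker Red CMTPX staining in the red channel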; on lipid storage change, negative = inhibition: on the % scale 0 is the no-effect control and ±100 the full control effect
Method in brief: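 Drosophila S3 cells got compounds at several concentrations plus oleic acid (400 uM solution). Laser-scanning cytometry with 488 nm excitation read lipid droplets at 500-530 nm and cells at 575-640 nm. Percent activity was relative to 20 uM Triacsin C.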
Potency means the concentration at half of the fitted maximal effect.

Compound | Potency | cell number change [%] | lipid storage change, negative = inhibition
O=C(c1ccc([N+](=O)[O-])o1)N1CCOCC1 | inactive | -1.55 | 
Cc1ccc2[nH]c(=O)c(CN(CC3CCCO3)C(=O)c3cccs3)cc2c1 (centres undefined) | inactive | 31.3 | 
CCn1c(=S)sc2c(=O)n(CC(=O)Nc3ccccc3)c(C)nc21 | inactive | 22.9 | 
CC1(C)CC2(C)Nc3ccccc3N2C(=S)N1 (centres undefined) | inactive | -13.1 | 
NC1=NCc2ccccc21 | 18.4 µM (active) | -13 | 
Cc1ccccc1-n1ncc2c1CC(C)(C)CC2NC(=O)CCN1CCCCC1=O (centres undefined) | inactive | -9.29 | 
COc1ccc(CN2CC(C(=O)NCC3CCCO3)CC2=O)cc1 (centres undefined) | inactive | 14 | 
CCN(CC)CCNC(=S)Nc1ccc(Cl)cc1 | inactive | 1.74 | 
Cc1cc(S(=O)(=O)NCc2ccccc2)ccc1OCC(=O)NCc1ccncc1 | inactive | 13.5 | 
CC(=O)N1CCN(c2nc3ccc([N+](=O)[O-])cc3s2)CC1 | inactive | -3.82 | 
CC(=O)N1CCc2cc(Br)cc(S(=O)(=O)N3CCCCCC3)c21 | inactive | -5.11 | 
CC1CC(C)CN(CCCNC(=O)C2CCCN(c3ncnc4c3nc3n4CCCCC3)C2)C1 (centres undefined) | inactive | 27 | 
COCCCNC(=O)CN(c1cc(OC)ccc1OC)S(=O)(=O)c1ccccc1 | inactive | 13.9 | 
COc1cc(/C=C2\C(=N)N3N=C(S(C)(=O)=O)SC3=NC2=O)ccc1OS(=O)(=O)c1ccccc1 | inactive | -27 | 
COc1ccccc1CN1CC(C(=O)N(CCO)Cc2cccs2)CCC1=O (centres undefined) | inactive | 1.74 | 
Clc1nnc(N2CCCCC2)c2ccccc12 | inactive |  | 
COc1cccc(-c2cccc(NC(=O)C3CCN(CC4CCOC4)CC3)c2)c1 (centres undefined) | 16.4 µM (active) | -23.3 | 
O=C(CN1CCCCC1)Nc1cccc(Br)c1 | 23.1 µM (active) | -14.8 | 
O=C(CNC(=O)c1ccco1)N=Nc1c(O)[nH]c2ccc([N+](=O)[O-])cc12 | 1.03 µM (active) | 26.6 | 
CC1CCCC(C)N1C(=O)Cn1cc(C#N)c2ccccc21 (centres undefined) | inactive | 9.53 | 
COC(=O)c1ccc(COc2ccc(C=O)cc2)o1 | inactive | -4.2 | 
CS(=O)(=O)c1ccc(C(=O)NCc2ccccc2F)cc1 | inactive | 16.1 | 
COc1ccc(N2C(=O)CC(N(CCc3ccc(OC)c(OC)c3)C(=S)Nc3ccccc3)C2=O)cc1 (centres undefined) | inactive | -11.8 | 

Compound | Potency | cell number change [%] | lipid storage change, negative = inhibition
COc1ccc(CNC(=O)CSc2n[nH]c(N)n2)cc1 | inactive | 2.63 | 
COc1cc(/C=C/C(=O)NC(C)C2CC3CCC2C3)cc(OC)c1OC (centres undefined) | 2.91 µM (active) | 13.5 | 
COc1cccc(C(=O)Nc2cccc(-c3ccccc3)c2)c1 | 1.46 µM (active) | 5.29 | 
Cc1ccc(NC(=O)c2ccc(Cl)c(NC(=O)c3cccs3)c2)cc1 | 25.9 µM (active) | 17.6 | 
O=S(=O)(c1cccc2cccnc12)N(CCO)CCO | inactive | -16.7 | 
N/C(=N\S(=O)(=O)c1cccs1)c1ccccc1 | inactive | 3.91 | 
COc1c2ccc(C(=O)NCCCCc3ccccc3)cc2nn1C | inactive | -13.1 | 
CCC(C)[C@H](NC(=O)NCc1ccccc1Cl)C(=O)O (some centres undefined) | 29.1 µM (active) | -0.143 | 
Cc1ccc2nc(-c3ccc4c(c3)NC(=O)CO4)cn2c1 | inactive | 4.69 | 
CCOC(=O)Cc1csc(N/N=C/c2ccc(C(F)(F)F)cc2)n1 | inactive | -3.51 | 
CCN1CCN(Cc2ccc(NC(=O)c3ccc(C)c(NC(=O)c4cccc5[nH]ccc45)c3)cc2C(F)(F)F)CC1 | inactive | -3.74 | 
CN(C)S(=O)(=O)c1cccc(-c2nnc(SCC(=O)NCCCCCC(=O)O)n2-c2ccc(F)cc2)c1 | inactive | 5.6 | 
COc1cccc(C2=NOC(C(=O)N3CCN(Cc4ccccc4)CC3)C2)c1OC (centres undefined) | inactive | -0.697 | 
CCN=C1SC(CC(=O)NC(C)c2ccccc2)C(=O)N1CC (centres undefined) | inactive | 8.53 | 
CN(C)S(=O)(=O)c1ccc(C(=O)/C=C/c2cccnc2)cc1 | 0.326 µM (active) | 10.3 | 
Cc1ccc(C(NC(=O)N2CC(C)OC(C)C2)C(Cl)Cl)cc1F (centres undefined) | inactive | -1.54 | 
CC(=O)Nc1nnc(S(=O)(=O)N2CCN(c3ccc([N+](=O)[O-])cc3Cl)CC2)s1 | inactive | -24.2 | 
O=C(NCC1CCCO1)C(=O)N/N=C\c1ccc2c(c1)OCO2 (centres undefined) | inactive | -7.51 | 
COc1ccc(CN2C(=O)c3cccnc3C2=O)cc1S(=O)(=O)N1CCCCC1 | 1.64 µM (active) | -13.9 | 
CCc1ccccc1Nc1nn2c(=O)c3ccc(C(=O)NCc4cccs4)cc3nc2s1 | inactive | -9.06 | 
COc1cccc(C(=O)COc2cccc(NC(=O)c3ccco3)c2)c1 | inactive | 29 | 
Cc1csc(N(C(=O)Cc2ccccc2F)c2ccccc2)n1 | inactive | 3.81 | 
CCN(C(=O)COC(=O)/C=C/c1ccc(O)c(OC)c1)C1CCS(=O)(=O)C1 (centres undefined) | 13 µM (active) | -23.9 | 

Compound | Potency | cell number change [%] | lipid storage change, negative = inhibition
CCOC(=O)c1ccccc1OC(=O)CS(=O)c1ccccc1[N+](=O)[O-] (centres undefined) | inactive | -21.3 | 
Cn1nnc(NC(=O)c2ccccc2)n1 | inactive | -11.2 | 
CC(C)(C)C1CCC(=O)N(CCSc2ccccc2)CC1 (centres undefined) | 6.51 µM (active) | -4.53 | 
COC(=O)COc1ccc(S(=O)(=O)Nc2ccc(NC(C)=O)cc2)cc1 | 3.66 µM (active) | -0.0647 | 
COc1ccc(N(C(=O)c2snc(C(N)=O)c2N)C(C(=O)NC2CCCC2)c2cc(OC)ccc2OC)c(OC)c1 (centres undefined) | inactive | -0.901 | 
Cc1ccc(CSCC(=O)NCc2ccco2)cc1 | inactive | 14.7 | 
COc1ccc(NC(=O)COc2ccc3c(c2)CCC3)cc1 | 8.2 µM (active) |  | 
COc1ccc(S(=O)(=O)N(C)CC(=O)N2CCC(C(N)=O)CC2)cc1 | 14.6 µM (active) | -9.84 | 
O=C(Nc1ccccc1C(=O)O)c1ccc(Cl)c(S(=O)(=O)N2CCOCC2)c1 | inactive | -21 | 
O=c1[nH]c(N2CCCCCC2)nc2ncn(Cc3ccccc3)c12 | inactive | 7.21 | 
CC(NC(=O)C1CCC1)c1ccccc1 (centres undefined) | inactive |  | 
Cc1csc(NC(=O)CSC2=NS(=O)(=O)c3cc(F)ccc3N2)n1 |  |  | 27.8% [at 0.0737 µM] (inactive)
NNC(=O)CNC(=O)c1cccc(Br)c1 | inactive |  | 
COc1cccc(OCc2cc(C(=O)N3CCN(C(C)=O)CC3)no2)c1 | inactive | 19 | 
O=C(C1CCN(S(=O)(=O)c2cnc[nH]2)CC1)N1CCN(Cc2ccc3c(c2)OCO3)CC1 | 5.8 µM (active) | 1.49 | 
Cc1cccc(C(=O)Nc2ccc(C(=O)/C=C/c3ccncc3)cc2)c1 | 6.51 µM (active) | -3.72 | 
Nc1ccccc1-c1ccccc1N | inactive | 12.1 | 
Cn1nccc1NC(=O)COCC(=O)O | inactive | 11.4 | 
Fc1cccc(Cl)c1Cn1nnc2c(NCc3ccccn3)ncnc21 | inactive | -17.4 | 
Cc1cc(C)cc(NC(=O)CCCN2C(=O)C(c3ccccc3)Oc3cccnc32)c1 (centres undefined) | -12% |  | 
CC(C)(C)c1[nH]ncc1[N+](=O)[O-] | inactive | -8.1 | 
COC(=O)Cn1c(C(F)(F)F)nc2ccccc21 | inactive | -24.1 | 
CCOC(=O)CCc1c(C)nc2cc(-c3ccc(F)cc3)[nH]n2c1=O | inactive | -12 | 

Compound | Potency | cell number change [%] | lipid storage change, negative = inhibition
Cc1[nH]c2ccccc2c1/C=C(\C#N)C(=O)NC1CC1 | inactive |  | 
O=C(c1ccccc1)c1ccc(COC(=O)c2cnccn2)cc1 | inactive |  | 
Nc1nonc1-n1nnc(C(=O)N/N=C/c2cccc(Cl)c2Cl)c1CN1CCCC1 | inactive | 16.7 | 
Cc1ccccc1NS(=O)(=O)c1ccc(OCC(=O)NCc2ccccn2)cc1 | inactive | 6.59 | 
N/C(Cc1ccc([N+](=O)[O-])cc1)=N\OC(=O)c1ccc(Br)cc1 | 8.2 µM (active) | 0.393 | 
O=C(Nc1ccc(Cl)cc1)C1CCC(=O)N1Cc1ccccc1Cl (centres undefined) | inactive | -16.5 | 
COc1ccc2c(c1)c(C(=O)N/N=C/c1ccc(Br)cc1)c(C)n2C | inactive | 12 | 
COc1ccccc1NS(=O)(=O)c1cccc(C(=O)NNC(=O)C(NC(N)=O)C(C)C)c1 (centres undefined) | inactive | -2.91 | 
COc1ccc(/C=C2\N=C3CCCCCN3C2=O)cc1OC | inactive | -0.0934 | 
Cc1ccc(/C=C2/SC(=S)N(C3CCCCC3)C2=O)o1 | inactive | 14.1 | 
CCOc1ccc(C(=O)NC(C(=O)NCC(c2cccs2)N(C)C)C(C)C)cc1 (centres undefined) | inactive | -5.63 | 
COc1ccccc1-n1c(SCC(=O)N2CCOCC2)nc(O)c(Cc2ccccc2)c1=O | 13 µM (active) | -8.86 | 
COc1ccc(CNC(=O)C2(c3ccc(Cl)cc3)CC2)cc1 | inactive | 15.2 | 
COCCNC(=O)C(=O)NCCN1CCOCC1 | inactive | -14.6 | 
O=[N+]([O-])c1ccc(-c2ccc(/C=N/Nc3nc(N4CCCCC4)nc(N4CCCCC4)n3)o2)cc1 | 5.17 µM (active) | 17 | 
CSc1nc(SCC(=O)O)c2c3c(sc2n1)COC(C)(C)C3 | inactive | 9.24 | 
O=C(CCCCCNC(=O)N1CCn2c1nc1ccccc12)N[C@@H](C(=O)O)c1ccccc1 | inactive | -11.9 | 
CCCCCCCCCCOC(=O)c1csc2nnsc12 | inactive | 6.22 | 
COc1ccc(NC(=O)CN(C)C(=O)c2cn(-c3ccccc3)nc2-c2ccc(F)cc2)cc1 | inactive | -10.6 | 
CC(C)C(OC(=O)CCC(=O)Nc1nccs1)C(=O)NC1CCCCC1 (centres undefined) | inactive | 7.34 | 
O=C(Nc1nccs1)c1cccc(S(=O)(=O)N2CCOCC2)c1 | inactive | 0.981 | 
COC(=O)c1ccc(COc2ccccc2OC)o1 | inactive | -9.22 | 
